The source of these data is PubChem BioAssay.

Molecules are shown by their SMILES.

The test is described as follows: probe aEGFR binding to arrayed compounds – biochemical, biotinylated probe, 635/667 nm fluorescence, primary screen (AID 1097).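 Also: probe is a biotinylated anti-EGFR antibody binding compounds printed on slides; score combines fluorescence near 667 nm and signal to noise of each spot.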 The settings on record: small-molecule microarray, higher = more signal.
Molecule `COC(=O)[C@@]1(Cc2ccc(F)cc2)[C@H]2c3cc(C(=O)N4CCCC4)n(CCc4c[nH]c5ccc(OC)cc45)c3C[C@H]2CN1C(=O)c1ccccc1` returned a composite z-score of 0.44.

Turning to `COCCOC(=O)N1C(=O)[C@@]2(c3cc(C#CC4(O)CCCCCC4)ccc31)[C@H](C(=O)N1CCCCCCC1)[C@H]1C(=O)O[C@H](c3ccccc3)[C@H](c3ccccc3)N1[C@@H]2c1ccc(OCCO)cc1`, the composite z-score is 0.757.

Consider `COC(=O)Cn1c(C(=O)N2CCCC2)cc2c1C[C@H]1CN(C(=O)c3ccccc3)[C@@](Cc3ccc(F)cc3)(C(=O)OC)[C@@H]21`, for which the composite z-score was -0.363.

Molecule `NC(=O)N1C(=O)C2C(C1=O)C1C=C(c3ccc(CO)cc3)C2C(C2CC2)N1Cc1sc2ccccc2c1Cl` (stereo not drawn) had a composite z-score of -0.0271.

With `CC=CC(O)C1C=CC2C(=O)N(C)C(=O)C2N1Nc1ccc([N+](=O)[O-])cc1[N+](=O)[O-]` (stereo not drawn), the composite z-score is -0.342.

In turn, `CN(C)CCCNC(=O)[C@@]1(c2ccc([N+](=O)[O-])cc2)CC(=O)N(CC23CC4CC(CC(C4)C2)C3)[C@@H]1c1ccc(CO)cc1` registered a composite z-score of 0.0529.

`C=CC1c2cc(O)c(OC)cc2CCN1Cc1sc2ccccc2c1Cl` (stereo not drawn) showed a composite z-score of 0.0673.

Turning to `CC(C)C(=C=CC[C@@H](O)c1ccccc1OCCO)C[C@@H](O)COCc1ccccc1`, the composite z-score was determined as 0.001.

As to `C=CCN1C(=O)[C@]2(CC=C)N=C(c3ccc(OCCCO)cc3)O[C@@H]2c2ccccc21`, the composite z-score stood at 0.038.

Turning to `Cc1ccc(S[C@]2(C(=O)NCc3ccccc3)CC(=O)N(C(C)C)[C@@H]2c2ccc(CO)cc2I)cc1`, the composite z-score was -0.229.

Molecule `CO[C@H]1O[C@H](CO)[C@@H](OC(=O)Nc2ccc(C(F)(F)F)cc2)[C@H](OC(=O)Nc2ccc3c(c2)OCO3)[C@H]1OC(=O)Nc1ccc2c(c1)OCO2` yielded a composite z-score of 0.104.

Turning to `CN1C2C=C(CCCO)C(C3C(=O)N(C(N)=O)C(=O)C32)C1c1cccs1` (stereo not drawn), the composite z-score is 0.976.

`COC(=O)C(CC#Cc1ccc2c(c1)[C@]1(C(=O)N2)[C@H](C(=O)O)[C@H]2C(=O)O[C@H](c3ccccc3)[C@H](c3ccccc3)N2[C@@H]1c1ccccc1OCCO)C(=O)OC` registered a composite z-score of 0.103.

Consider `CC(C)CCC[C@@H](C)[C@H]1CC[C@@]2(C)C3=C(CC[C@]12C)[C@@]1(C)CC[C@H](OC(=O)c2ccc(Br)cc2)C(C)(C)C1CC3` (stereo partly drawn), for which the composite z-score was -0.0333.

For `Cc1ccc(S[C@]2(C(=O)NCCN3CCOCC3)CC(=O)N(Cc3ccccc3C(F)(F)F)[C@@H]2c2ccc(CO)cc2I)cc1`, the composite z-score was -0.233.

As to `CCCCN1CC=CC23O[C@@H]4C=CCOC(=O)[C@@H]4[C@H]2C(=O)N(CCCO)[C@@H]3C1=O` (stereo partly drawn), the composite z-score is -0.285.

In the case of `C=C[C@@H](C)[C@H](OC(=O)Nc1ccc(SC)cc1)c1ccc(OCCO)cc1`, the composite z-score was -0.105.

`O=c1cccc(-c2cccc(Cl)c2)o1` showed a composite z-score of -0.0304.

As to `Cc1ccc(S[C@]2(C(=O)NCC(F)(F)F)CC(=O)N(Cc3ccccc3)[C@@H]2c2ccc(CO)cc2)cc1`, the composite z-score is -0.178.

With `COc1ccc([Si](C)(C)[C@H]2[C@H](CC(=O)N3Cc4ccccc4C[C@H]3CO)O[C@@]3(C(=O)N(Cc4cccc(N5CCCCC5=O)c4)c4ccccc43)[C@@H]2C)cc1`, the composite z-score is -0.0471.

Consider `O=C1OCC=C[C@H]2OC34C=CCN(Cn5nnc6ccccc65)C(=O)[C@H]3N(CCCCCCO)C(=O)[C@@H]4[C@@H]12` (stereo partly drawn), for which the composite z-score was -0.195.

`COCCOC(=O)N1C(=O)[C@@]2(c3cc(C#Cc4ccc(OC)cc4)ccc31)[C@H](C(=O)N1CCN(c3ncccn3)CC1)[C@H]1C(=O)O[C@H](c3ccccc3)[C@H](c3ccccc3)N1[C@@H]2c1ccccc1OCCO`: the composite z-score was -0.0382.

`O=C1C2C=CC(C(O)c3cc(C(F)(F)F)cc(C(F)(F)F)c3)N(Nc3ccc([N+](=O)[O-])cc3)C2C(=O)N1c1ccccc1` (stereo not drawn) returned a composite z-score of 0.0149.

Consider `CCOC(=O)C[C@H]1[C@H](OC(=O)Cc2ccc3c(c2)OCO3)[C@@H](NC(=O)Cc2ccc(OC)cc2)c2cc(OCCCO)ccc2N1C(=O)c1ccccc1`, for which the composite z-score was determined as 0.0032.

Consider `O=C1NCC(=O)N2[C@@H]1C[C@@H](C(=O)O)[C@H]2c1ccc(O)cc1`, for which the composite z-score is -0.326.

As to `C=C(COC)/C(=C/C[C@@H](OC(=O)c1ccncc1)c1cccc(OCCO)c1)c1cnc2ccccc2c1`, the composite z-score amounted to 0.0892.

As to `CCOC(=O)C[C@H]1[C@H](OC(=O)c2ccccc2-c2ccccc2)[C@@H](NC(=O)c2ccc3ccccc3n2)c2cc(OCCCO)ccc2N1C(=O)c1ccc2ccccc2n1`, the composite z-score was -0.0512.

`[N-]=[N+]=NCc1ccccc1C[C@]1(C(=O)NCC(O)CO)N=C(c2ccc(OCCCO)cc2)O[C@H]1c1ccccc1CN=[N+]=[N-]` (stereo partly drawn) came in with a composite z-score of 0.306.
